These results are taken from PubChem BioAssay (NCI).

The structures appear in SMILES notation. This is part of a sample that, as a whole, favours compounds with a hit. Of some 83,000 tested, about 20% had one in any assay.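 Note: values are percent growth. 100 is the growth of untreated cells, values between 100 and 0 indicate rising inhibition; between -100 and 0 indicates cell death.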 Calls of active or inactive are those of the source. Rule for the calls: active = growth percent below 10; inactive = the rest.

This experiment has as its system M14 melanoma. Briefly: NCI-60 one-dose screen, 48 h (100 = growth as untreated, 0 = no growth, -100 = all killed). As to conditions: 10 µM unless noted.
For `C=C1C(=O)O[C@H]2[C@H]1CC/C(COC(=O)NCc1ccc(Cn3c(=O)sn(CCCC)c3=O)cc1)=C\CC[C@@]1(C)O[C@@H]21`, the growth is 6.26% (active). As for `O=C(Nc1ncc(Cc2ccccc2)s1)c1cc(-c2ccccc2)nc2ccccc12`, the figure is 93.3% (inactive); as for `CC(=O)Oc1ccccc1C(=O)N(Cc1ccc2c(Cl)cc(Cl)c(O)c2n1)c1ccccc1`, 51% (inactive). As for `O=C(Nc1ccccc1)Nc1ccccc1CNc1nc(Nc2ccc(OCCN3CCCC3)cc2)ncc1Cl`, the figure is 61.2% (inactive).

As for `C#Cc1ccc(NC(=O)Cc2ccc(/C=C/C(=O)c3nccn3C)cc2)cc1`, the growth was 98.6% (inactive). The value for `O=C(O)c1nn(-c2ccc(Cl)cc2)nc1N1CCCC1` was 96.7% (inactive); that for `CCc1ccc(Cc2cnc(NC(=O)c3cc(C)oc3C)s2)cc1` was 21.4% (inactive).

As for `O=C(NCCN1CCOCC1)c1cncnc1Nc1ccc2c(ccn2Cc2ccccn2)c1`, the growth was 108% (inactive).

Consider `CC/C(=C(/c1ccc(Cl)cc1)c1ccc(OCCN2CCCCCC2)cc1)c1ccccc1`, for which the growth is 81.6% (inactive). As for `CC(=O)OCC(=O)O[C@@H]1C[C@]2(C(C)C)O[C@@]1(C)[C@@H]1CC[C@@H](C)[C@H]1[C@@H]2OC(=O)/C=C/c1ccccc1`, the figure is 97.2% (inactive); as for `COc1ccc(C(=O)/C=C/c2ccc(C)cc2)cc1S(N)(=O)=O`, 71.1% (inactive).

Consider `Cc1ccc(Nc2oc(-c3ccccc3)nc2[P+](c2ccccc2)(c2ccccc2)c2ccccc2)cc1`, for which the growth was -76.2% (active). Take `COc1ccc(N/N=C/c2ccc3c(c2)Sc2ccccc2N3C)cc1`: the growth is 40.9% (inactive). As for `COc1ccc(N2C(=O)/C(=C/C(Cl)=C/c3ccc([N+](=O)[O-])cc3)SC2=S)cc1`, the figure is 12.3% (inactive).

Consider `COc1ccc(C2=C/C(=C\c3ccccc3O)C(=O)N2Cc2ccccc2)cc1`, for which the growth is 50.5% (inactive). The value for `COC(=O)[C@H]1Cc2c([nH]c3ccccc23)[C@H](c2ccc3c(c2)OCO3)N1` was 108% (inactive).

Consider `O=C(Nc1ncc(Cc2ccccc2)s1)c1ccc2c(c1)OCCO2`, for which the growth was 18.6% (inactive). As for `CC(=O)CC(=O)c1ccccc1.[Cu+2]`, the figure is 107% (inactive). As to `COC1CC(O)C2=C(CC3C(/C(C)=C\CC=C(C)C)CCC3(C)O2)C1=O` (stereo not given), the growth is 106% (inactive). `Nc1c(C(=O)c2ccc(Cl)cc2)sc(Nc2ccccc2)c1-c1nc2ccccc2s1`: the growth was 30.6% (inactive).

Regarding `C=CC(=O)Nc1ccc2ncnc(Nc3cccc(NS(=O)(=O)CCC)c3Cl)c2c1`, the growth was 19.6% (inactive).

As for `CCN1C(=O)N(CC)C2C1NC(=S)N2/N=C/C=C/c1ccccc1` (stereo not given), the growth is 5.45% (active). The value for `Oc1cccc2c1NCCC2` was 31.4% (inactive); that for `CCOC(=O)c1cnc2sc(-c3ccc(OC)cc3)nc2c1Cl` was 79.1% (inactive). The value for `Cc1ccc2nc(/C=C/c3ccc(N(C)C)cc3)cc(C)c2c1` was 13.2% (inactive); that for `C=CCOC(=O)C1=C(C)N(CC)C(=O)N(CC)C1c1c(Cl)n(C)c2ccccc12` (stereo not given) was 75.1% (inactive). As for `C=C(C)[C@@H]1CC[C@]2(COC(=O)c3cccnc3)CC[C@]3(C)[C@H](CC[C@@H]4[C@@]5(C)CCCN(C(=O)c6cccnc6)C(C)(C)[C@@H]5CC[C@]43C)[C@@H]12`, the figure is 41.5% (inactive). Regarding `COc1ccc(C2=NN3C(C2)c2cc(Br)ccc2OC3c2ccncc2)cc1` (stereo not given), the growth was 86.8% (inactive). As for `C=CC(=O)NCc1cccc(Nc2ncc(Br)c(NCCCNC(=O)C3CCC3)n2)c1`, the figure is -31% (active); as for `O=C(O)/C=C/c1cn(-c2ccccc2)nc1-c1ccc(F)cc1`, 90% (inactive). Take `CCNCCNc1c(C)c(-c2ccc(C(F)(F)F)cc2)c(C#N)c2nc3ccccc3n12`: the growth is 56.1% (inactive).

For the compound `O=C1CCc2c(sc3[nH]c(=S)n(-c4cc(C(F)(F)F)cc(C(F)(F)F)c4)c(=O)c23)C1`, the growth is 23.6% (inactive). `COc1cc2cc(Oc3ccc(NC(=O)Nc4ccc(F)c(C(F)(F)F)c4)cc3)c(C)nc2cc1OCCN1CCCCC1`: the growth is -86.8% (active). For `Cc1ccc2c(c1)CC(O)CC1C(=O)N(CCO)CC(=O)N21` (stereo not given), the growth was 103% (inactive). For the compound `CC(C)(C)CC(C)(C)Nc1c(-c2c(O)c3ccccc3oc2=O)nc2sccn12`, the growth was 97.2% (inactive). The value for `O=C1NC(=O)C(=Cc2cc(-c3ccc(Cl)cc3)n(-c3ccccc3)n2)C(=O)N1` was 93.1% (inactive); that for `CCOC(=O)c1c2c(n3ccc(NC(=O)CCN4CCCC4)cc13)C(=O)c1ncccc1C2=O` was 63.7% (inactive).

Turning to `COc1ccc(-c2ccc(-c3ccc(C(=N)N)o3)o2)cc1`, the growth is 35.1% (inactive). As for `CC(C)c1nc(N(C)S(C)(=O)=O)nc(-c2ccc(F)cc2)c1/C=C/C(=O)C[C@@H](O)CC(=O)O`, the figure is 102% (inactive); as for `CCOc1cc(\C=N/N=C(N)/C(N)=N\N=C/c2ccc(O)c(OCC)c2)ccc1O`, 113% (inactive).
